Data: ChEMBL document CHEMBL3988442, “University of Dundee, Small-Polar-MMV Screening Library” (2021)
The campaign covered roughly 53,000 compounds. About 900 (1.7%) showed an effect of 50% or more. Many of the other results were omitted from the sample, so strong results are more common in it than they were.

test system: Mycobacterium tuberculosis; assay: Cornell - Phenotypic assay to identify agents that inhibit growth of Mycobacterium tuberculosis; format: functional; set-up: scale not given: direction of the effect not stated beside the values; conditions: 10 mM as filed; unlikely as a test dose

Structure (SMILES)	Percent Effect [%]
Cc1cc(CC(=O)NC2CCCN(Cc3ccccc3)C2=O)n[nH]1 (stereo not given)	-5.186
O=C(Nc1cnn(-c2ccccc2Cl)c1)N[C@@H]1C=C[C@H](CO)C1	52.75
CC(C)Cn1ccc2c(NC(=O)c3n[nH]c4c3CCC4)cccc21	50.74
O=S(=O)(Nc1cnc(N2CCOCC2)nc1)c1cccc(F)c1	17.36
c1ccc(Cc2nc(CNC3CCOC4(CCOCC4)C3)no2)cc1 (stereo not given)	8.637
Cc1nn(CC(C)C)c(N(C)C)c1CNCc1ccccc1CO	17.46
COc1cc(-c2cc(NC3CCCC3)nc3[nH]ccc23)nc(N)n1	98.19
Cc1ccccc1N1CCN(c2ccncn2)C(C)C1 (stereo not given)	16.47
CCOCC1CN(Cc2ccncc2)Cc2nn(C)cc21.O=C(O)C(F)(F)F.O=C(O)C(F)(F)F (stereo not given)	12.3
COCCn1cc(NC(=O)NC(C)Cc2c(F)cccc2F)cn1 (stereo not given)	-32.72
CCN(CC)c1ccc(NS(=O)(=O)c2cccnc2)cn1	24.54
COc1cccc(NC(=O)NCC2CCCN(C3CCOCC3)C2)c1 (stereo not given)	-9.956
CN(Cc1ccsc1)C(=O)Cn1c(CS(C)(=O)=O)nc2ccccc21	17.82
Cc1cc(C[C@@H]2CCC[C@H]2NCc2cc(C)c(O)c(C)c2)on1.O=C(O)CC(O)(CC(=O)O)C(=O)O	77.55
Cc1cnn(CC2CCCN2C(=O)c2cccc(S(C)(=O)=O)c2)c1 (stereo not given)	1.06
O=C(NCc1ccc(Br)cc1)C1(O)CCSCC1	26.99
CCCC1c2cccn2CCN1C(=O)Cn1cnc2sc(C)cc2c1=O (stereo not given)	53.74
COc1ccc(CNC(C)c2ccc(Cl)c(Cl)c2)c(OC)c1OC (stereo not given)	81.35
CCc1oc(C(=O)N(C)Cc2ccncc2)cc1CN(CC)CC	3.07
COc1cccc2cc(CNCc3ccc(N4CCCC4)nc3)oc12	-14.56
CC(C)C(Sc1nnnn1C1CC1)C(=O)NCc1ccccc1 (stereo not given)	-5.783
Cn1nnc(NCc2ccc(-c3ccc(Br)cc3)o2)n1	60.92
c1cnn(CCNCc2csc(-c3ccsc3)n2)c1	-2.857
CNC(=O)CN1CCC(CN(C)CCSc2ccccc2)CC1	4.331
CC(C)c1nc(N2CCN3CCCC3C2)c2cnn(C)c2n1 (stereo not given)	62.47
CN1CCCCCC1C(=O)NCCCn1ncc2ccccc21 (stereo not given)	28.62
NS(=O)(=O)NCc1cc(-c2ccco2)n(CC(F)(F)F)n1	5.494

Structure (SMILES)	Percent Effect [%]
Cc1cc(N2CCC(O)(CN(C)C(=O)CCN)CC2)c2cnccc2n1	43.24
CC(C)N(Cc1ccc(Cl)c(Cl)c1)C(=O)CCn1cncn1	29.65
CC(C)N1CC2(CCCN(c3ccccn3)C2)CCC1=O (stereo not given)	8.106
N#Cc1nccnc1N1CCC(CSc2ccccc2)C1 (stereo not given)	53.28
COC(=O)Cn1ccc(NS(=O)(=O)c2ccc3c(c2)CCC3)n1	-1.96
CCN1Cc2cc3c(cc2NCCC1=O)OCO3	-32.17
COC(=O)Cn1c(=O)nc2n1C(=O)N(c1ccc(F)cc1)C2	8.177
CN(Cc1ccc(CCC(C)(C)O)cc1)CC1(CO)CC1	3.977
Fc1cccc(N2CCCC3(CN(Cc4nccs4)CCO3)C2)c1.O=C(O)C(F)(F)F.O=C(O)C(F)(F)F (stereo not given)	39.92
COCC(C)N1CCN(CCc2ccc3c(c2)CCO3)CC1 (stereo not given)	-12.27
Cn1ccnc1-c1nc(N2CCCCC2)ncc1-c1ccccc1F	56.75
CCCc1ccc(OC23CCCN(CC2)C3)c(OC)c1 (stereo not given)	51.62
CC(NC(=O)N1CCNC(=O)CC1)c1ccc(OC(F)F)cc1 (stereo not given)	-26.09
Cc1nc(CN2CCO[C@@H]3CN(Cc4ccsc4)C[C@@H]3C2)cs1.O=C(O)C(F)(F)F.O=C(O)C(F)(F)F	22.49
CCOCC(=O)N1CCCn2c(CN3CCOCC3)nnc2C1	18.04
CC(C)(C)NC(=O)CNC(=O)Nc1cc(-c2ccccc2)ns1	38.08
CC(C)c1nn(C)c(N(C)C)c1CNC1CCCCNC1=O (stereo not given)	91.87
Cc1nn(CC(=O)N2CCN(c3ccc(F)cc3)CC2)c(C)c1Cl	-1.208
O=C(CSCCN1CCOCC1)N1CCCCCC1	-6.957
Cc1ncccc1C(=O)Nc1cccc(C[S+](C)[O-])c1C (stereo not given)	11.87
Cc1ccc(CN(CC(=O)NC2CCOCC2)c2ccc(F)cc2)o1	92.31
CCN(Cc1ccco1)C(=O)c1cc(OC)c2c(c1)OCCO2	11.52
CCc1c(O)nc(SCC(=O)Nc2ccccc2)n(C(C)CC)c1=O (stereo not given)	65.15
Cc1nc(NCCc2ccccc2)cc(C(=O)N2CCCCC2)n1	-12.22
Cc1cccc(OC2CCN(C(=O)c3ccc4c(c3)OCO4)CC2)n1	37.52
CNc1oc(-c2ccc(S(=O)(=O)N(C)C)o2)nc1C#N	17.81
Cn1ncc2c1CCCN(C(=O)C1CCCC1)C2	10.97

Structure (SMILES)	Percent Effect [%]
Cc1c(C(=O)N2CCN(c3ccccn3)CC2)n(C)c2ccc(Cl)cc12	56.67
Cc1ccc(NCC2(O)CCNCC2)cc1C	-25.1
CC(C)CCN1CCN(CC(=O)Nc2ccc3nsnc3c2)CC1	-1.569
CC(O)CN1CC(C)(C)CN(C(=O)CCc2ccccc2)CC1=O (stereo not given)	4.925
CCN(CC1CCCO1)C(=O)Nc1ccc(OC)c(C)c1 (stereo not given)	29.95
COc1cc(C2CC(=O)Oc3cc(C)[nH]c(=O)c32)ccc1O (stereo not given)	15.79
O=C(NCc1ccc(F)cc1)N1CCC(C2OCCO2)CC1	9.763
Cc1ncc(C(=O)NCCNC(=O)c2ccccc2)s1	-13.65
Cc1nc(C)n(C2CCCN(C(=O)Cc3ccc4c(c3)CCC4)C2)n1 (stereo not given)	13.58
CCCN1C(=O)CC(N2CCN(c3ccc(F)cc3)CC2)C1=O (stereo not given)	-5.623
CC(O)c1cccc(Nc2nc(NCCO)c3ccccc3n2)c1 (stereo not given)	-13.85
CCc1cc(N(C)Cc2ccnc(C)c2)n2nc(C)c(C)c2n1	-23.54
CCS(=O)(=O)NCCCNc1cc(N2CCCC2CO)ncn1 (stereo not given)	22.16
C=Cc1cccc(CN(Cc2cnn(C)c2)C2CC2)c1	14.04
O=c1n(Cc2ccc(F)cc2)nc2ncccn12	-16.62
COCCN1CC2(CCN(C(=O)c3ccno3)CC2)c2ccccc21.O=C(O)C(F)(F)F	-25.4
CCc1ncc(S(C)(=O)=O)c(C2CCCNC2)n1 (stereo not given)	21.49
CCOc1cccc(COC(=O)c2cc(C)on2)n1	56.01
Cc1cc(C)n(-c2cncc(NCCNC(=O)C(C)C)n2)n1	10.14
CCn1cc(S(=O)(=O)NC(=O)CCc2c[nH]c3ccccc23)cn1	53.27
Cc1cs/c(=N\C(=O)c2c3c(nc4onc(C)c24)CCC3)[nH]1	37.19
Cc1ccc2c(c1)[C@@H](CC(=O)N(C)C)CCO2	3.607
Cc1nccc(CN2Cc3nccn3CC2c2ccccc2)n1 (stereo not given)	-4.199
CN1CCC(N(C)C(=O)c2cnc3c(cnn3C3CCCC3)c2)CC1	15.63
Cc1cc2c(=O)n3c(nc2s1)CCN(Cc1cnn(C)c1C)CC3.Cl	-41.11
Cc1cnn(C2CN(Cc3nc(C(C)(C)C)no3)C2)c1	-9.455
Cc1cc(=O)n(CC(=O)Nc2ccc(Cl)cc2)nc1C	13.93

Structure (SMILES)	Percent Effect [%]
CC(Cc1ccco1)NS(=O)(=O)N1CCCCC1 (stereo not given)	35.85
O=C(c1cccc2[nH]ncc12)N1CCCC1c1noc(C2CC2)n1 (stereo not given)	0.6634
CN(C)CCN1C(=O)CCC12CCCN(C(=O)c1ccncc1F)C2.O=C(O)C(F)(F)F (stereo not given)	-23.79
CN1C(=O)[C@H](OC(N)=O)[C@@H](C(=O)Nc2ccccc2)C12CCNCC2	-56.88
CC[C@@H]1N(Cc2ccsc2)CCC[C@]12CCC(=O)N2CCOC.O=C(O)C(F)(F)F	13.62
CCN1CCCC(NC(=O)CCn2c(C(F)F)cc3cccnc32)C1 (stereo not given)	6.84
CC(C)Nc1nc2c(s1)C(=O)CN(CC1CC1)C2	-4.506
Cc1nnc(C2CCN(C(=O)c3ccc(-n4cccc4)cc3)CC2)s1	34.12
COCc1cc(N2CCN(C3CCCCC3)CC2)n2nccc2n1	6.435
Cc1ccc(NC(=O)Cn2cc(I)cn2)cc1	2.116
Cc1noc(C)c1C(=O)N1CCCC1(C)C(=O)NC1CCCC1 (stereo not given)	-3.819
CCC1CCCCN1C(=O)Cn1nc(-c2ccc(C)o2)cc(N)c1=O (stereo not given)	-6.265
CNc1[nH]nc(N)c1C(=O)Nc1ccccc1	-18.4
CCNC(=O)CCc1c(C)nc2cc(O)nn2c1C	3.574
COC(=O)c1sccc1S(=O)(=O)N1CCC(Oc2ncccc2Cl)CC1	63.53
Oc1nc(N2CCCC2)nc2c1CCN(Cc1ccsc1)CC2	2.378
CN1CCCc2cc(-c3cncn3CC(=O)NC(C)(C)C)ccc21.Cl	13.27
Cn1nc(CNS(=O)(=O)Cc2ccccc2F)c2c1CCCC2	24.49
Cc1cccnc1CN1CCN(c2noc(-c3ccccc3)n2)CC1	16.84
Cn1cc(CN2CCC(c3cc(COc4ccc(Cl)cc4)[nH]n3)C2)cn1 (stereo not given)	8.733
COCCCN(CCOC)C(=O)Nc1ccc(C)cc1C	-5.189
CN(C)CCN1CCC2(CC1)CN(c1cccnc1)C(=O)CO2	-2.61
COc1cccc(CN(C)C(=O)CN2CC(n3nc(C)cc3C)C2)c1	24.75
Cc1cccc(OC2CCN(C(=O)Cn3ccc4ccccc43)CC2)n1	59.2
